Measured values taken from PubChem BioAssay (EPA / NIEHS).
Records with an inconclusive call do not appear. The source made the active and inactive calls. How the source made its calls, unless noted: active means hit-call score of the fitted dose curve at least 0.9, where 1 is the maximum; inactive means score below 0.9.

Columns and labels:
[1] = BSK_3C_uPAR: BioMAP Diversity Plus: 3C Assay for Urokinase-type plasminogen activator receptor (uPAR) Biomarker Activity (AID 2282998); conditions: BioMAP 3C HUVEC, uPAR biomarker ELISA; actives raise or lower the signal
In short: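 Readout: ELISA for surface uPAR. System: human umbilical vein endothelial primary cells, 24 h after chemical exposure. Analysis: bidirectional fit, DMSO baseline.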

[2] = BSK_3C_VCAM1: BioMAP Diversity Plus: 3C Assay for Vascular cell adhesion molecule 1 (VCAM1) Biomarker Activity (AID 2282999); conditions: BioMAP 3C HUVEC, VCAM1 ELISA, cytokine-stimulated; actives raise or lower the signal
In short: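 Human umbilical vein endothelial cells were dosed with compound for 24 h, after which cell-surface VCAM-1 was quantified by ELISA. Bidirectional curve fitting used DMSO as negative control and activity baseline.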

[3] = BSK_4H_Eotaxin3: BioMAP Diversity Plus: 4H Assay for Eotaxin 3 Biomarker Activity (AID 2283000); conditions: primary human endothelial cells (HUVEC); actives raise or lower the signal
In short: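 Chemicals were added to human umbilical vein endothelium cultures, and Eotaxin-3 was quantified by ELISA at 24 h. Values were derived by bidirectional fitting with DMSO serving as negative control and activity baseline.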

[4] = read-out: Intercellular Adhesion Molecule 1 (ICAM1), ICAM1 (gene 3383); assay: BSK_3C_ICAM1: BioMAP Diversity Plus: 3C Assay for Intercellular Adhesion Molecule 1 (ICAM1) Biomarker Activity (AID 2283003); conditions: primary human endothelial cells (HUVEC); actives raise or lower the signal
In short: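 Human vascular endothelial primary cells, 3C conditions, 24 h treatment. ICAM-1 by ELISA.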

[5] = target: human Retinoic Acid Receptor beta (RARb), RARB (gene 5915) (UniProt P10826); assay: ATG_RARb_TRANS: Attagene TRANS-FACTORIAL HepG2 Assay for human Retinoic Acid Receptor beta (AID 2283004; active means hit-call score of the fitted dose curve at least 0.9, where 1 is the maximum)
Chain of human Retinoic Acid Receptor beta (RARb), RARB (gene 5915) (P10826 whole entry, looked up): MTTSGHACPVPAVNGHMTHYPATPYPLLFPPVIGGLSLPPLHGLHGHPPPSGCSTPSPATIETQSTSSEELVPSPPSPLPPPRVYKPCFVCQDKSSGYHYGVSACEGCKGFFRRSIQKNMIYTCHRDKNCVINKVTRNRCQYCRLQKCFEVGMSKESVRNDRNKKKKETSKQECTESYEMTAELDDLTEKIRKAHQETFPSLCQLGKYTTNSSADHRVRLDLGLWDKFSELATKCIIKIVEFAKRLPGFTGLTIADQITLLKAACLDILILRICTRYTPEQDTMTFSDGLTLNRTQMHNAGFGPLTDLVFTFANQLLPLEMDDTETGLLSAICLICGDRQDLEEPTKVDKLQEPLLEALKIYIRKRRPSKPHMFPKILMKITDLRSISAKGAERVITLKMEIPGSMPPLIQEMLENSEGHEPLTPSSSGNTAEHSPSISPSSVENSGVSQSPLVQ
In short: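 Transient transfection of HepG2 with multiple reporter units → chemical dosing, 24 h → total RNA isolation → RT with oligo(dT) → reporter-specific PCR, 6-FAM primer extension, HpaI digest → capillary electrophoresis. Positive direction vs DMSO control.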

[6] = target: Retinoic acid receptor alpha (Homo sapiens) (UniProt P10276); assay: ATG_RARa_TRANS: Attagene TRANS-FACTORIAL HepG2 Assay for human Retinoic Acid Receptor alpha (RARa) (AID 2283005; active means hit-call score of the fitted dose curve at least 0.9, where 1 is the maximum)
Chain of Retinoic acid receptor alpha (Homo sapiens) (P10276 whole entry, looked up, the tested form may be a part): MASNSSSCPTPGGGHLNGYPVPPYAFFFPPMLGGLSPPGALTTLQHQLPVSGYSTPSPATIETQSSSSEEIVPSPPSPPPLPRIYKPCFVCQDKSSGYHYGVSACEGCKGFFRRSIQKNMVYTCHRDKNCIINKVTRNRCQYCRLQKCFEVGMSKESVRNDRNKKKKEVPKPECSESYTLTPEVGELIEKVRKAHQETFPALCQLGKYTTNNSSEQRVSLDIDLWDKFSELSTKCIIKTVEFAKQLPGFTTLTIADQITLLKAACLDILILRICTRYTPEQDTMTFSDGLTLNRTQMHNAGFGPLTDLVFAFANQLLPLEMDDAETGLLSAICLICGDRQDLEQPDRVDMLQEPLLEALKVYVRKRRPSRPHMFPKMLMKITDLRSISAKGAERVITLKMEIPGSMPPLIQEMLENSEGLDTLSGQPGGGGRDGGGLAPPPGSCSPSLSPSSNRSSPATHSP
In short: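 HepG2 cells transiently transfected with multiple reporter units expressing chimeric RARα-GAL4 fusion, with GAL4-UAS-driven reporters. After 24 h compound exposure, reporter mRNA induction quantified by RT-PCR and capillary electrophoresis with fluorescent labeling; gain-of-signal fitted relative to DMSO control.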

[7] = BSK_3C_Proliferation: Cell Proliferation Assessment in the BioMAP Diversity Plus: 3C Assay (AID 2283006); conditions: primary human endothelial cells (HUVEC);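 on AC50: potency may reflect either rise or fall in cell number versus DMSO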
In short: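 Proliferation of human vascular endothelial primary cells after 48 h dosing, quantified as SRB-stained protein at 560 nm relative to DMSO.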

[8] = target: Peroxisome proliferator-activated receptor gamma (Homo sapiens) (UniProt P37231); assay: ATG_PPARg_TRANS: Attagene TRANS-FACTORIAL HepG2 Assay for human Peroxisome Proliferator-activated Receptor-gamma (PPARg) (AID 2283007; active means hit-call score of the fitted dose curve at least 0.9, where 1 is the maximum)
Chain of Peroxisome proliferator-activated receptor gamma (Homo sapiens) (P37231 whole entry, looked up, the tested form may be a part): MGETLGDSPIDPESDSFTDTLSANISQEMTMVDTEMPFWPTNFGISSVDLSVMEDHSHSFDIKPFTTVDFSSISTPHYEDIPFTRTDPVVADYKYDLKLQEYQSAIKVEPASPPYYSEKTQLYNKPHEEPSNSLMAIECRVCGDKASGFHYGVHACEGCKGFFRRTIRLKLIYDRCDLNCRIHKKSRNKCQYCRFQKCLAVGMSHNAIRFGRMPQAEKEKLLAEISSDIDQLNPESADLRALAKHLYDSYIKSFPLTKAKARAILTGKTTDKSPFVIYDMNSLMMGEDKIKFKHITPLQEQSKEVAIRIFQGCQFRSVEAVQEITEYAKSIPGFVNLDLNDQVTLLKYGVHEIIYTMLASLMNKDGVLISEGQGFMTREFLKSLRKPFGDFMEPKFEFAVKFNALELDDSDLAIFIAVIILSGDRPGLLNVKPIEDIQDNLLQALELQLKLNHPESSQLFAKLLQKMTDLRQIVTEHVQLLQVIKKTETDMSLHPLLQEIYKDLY
In short: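 Transient transfection of HepG2 with GAL4-UAS-driven reporter units; chemical dosing 24 h; total RNA → oligo(dT) RT → PCR with reporter primers → 6-FAM primer extension → HpaI digest 2 h 37 C → capillary electrophoresis. Positive direction vs DMSO.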

[9] = target: Nuclear receptor subfamily 1 group I member 2 (Homo sapiens) (UniProt O75469); assay: ATG_PXR_TRANS: Attagene TRANS-FACTORIAL HepG2 Assay for human Pregnane X Receptor (PXR) (AID 2283008; active means hit-call score of the fitted dose curve at least 0.9, where 1 is the maximum)
Chain of Nuclear receptor subfamily 1 group I member 2 (Homo sapiens) (O75469 whole entry, looked up, the tested form may be a part): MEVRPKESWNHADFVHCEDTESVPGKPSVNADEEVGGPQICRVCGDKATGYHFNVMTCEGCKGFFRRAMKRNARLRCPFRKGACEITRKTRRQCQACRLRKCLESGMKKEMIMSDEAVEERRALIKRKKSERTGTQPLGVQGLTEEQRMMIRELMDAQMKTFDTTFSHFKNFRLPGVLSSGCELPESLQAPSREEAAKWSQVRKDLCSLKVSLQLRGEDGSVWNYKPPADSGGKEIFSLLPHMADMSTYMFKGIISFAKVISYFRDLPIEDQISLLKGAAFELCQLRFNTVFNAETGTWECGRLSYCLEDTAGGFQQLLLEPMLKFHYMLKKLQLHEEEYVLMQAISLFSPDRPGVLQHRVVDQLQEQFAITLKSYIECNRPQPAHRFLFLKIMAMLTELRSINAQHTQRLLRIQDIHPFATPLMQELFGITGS
In short: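 Fluorescence intensity of FAM-labelled, HpaI-digested reporter amplicons, separated by capillary electrophoresis, quantifies induction. HepG2 cells with PXR-Gal4 trans-reporter system were exposed 24 h; DMSO defines baseline.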

[10] = target: human RAR-related Orphan Receptor gamma (RORg), RORC (gene 6097) (UniProt P51449); assay: ATG_RORg_TRANS: Attagene TRANS-FACTORIAL HepG2 Assay for human RAR-related Orphan Receptor gamma (RORg) (AID 2283011; active means hit-call score of the fitted dose curve at least 0.9, where 1 is the maximum)
Chain of human RAR-related Orphan Receptor gamma (RORg), RORC (gene 6097) (P51449 whole entry, looked up, the tested form may be a part): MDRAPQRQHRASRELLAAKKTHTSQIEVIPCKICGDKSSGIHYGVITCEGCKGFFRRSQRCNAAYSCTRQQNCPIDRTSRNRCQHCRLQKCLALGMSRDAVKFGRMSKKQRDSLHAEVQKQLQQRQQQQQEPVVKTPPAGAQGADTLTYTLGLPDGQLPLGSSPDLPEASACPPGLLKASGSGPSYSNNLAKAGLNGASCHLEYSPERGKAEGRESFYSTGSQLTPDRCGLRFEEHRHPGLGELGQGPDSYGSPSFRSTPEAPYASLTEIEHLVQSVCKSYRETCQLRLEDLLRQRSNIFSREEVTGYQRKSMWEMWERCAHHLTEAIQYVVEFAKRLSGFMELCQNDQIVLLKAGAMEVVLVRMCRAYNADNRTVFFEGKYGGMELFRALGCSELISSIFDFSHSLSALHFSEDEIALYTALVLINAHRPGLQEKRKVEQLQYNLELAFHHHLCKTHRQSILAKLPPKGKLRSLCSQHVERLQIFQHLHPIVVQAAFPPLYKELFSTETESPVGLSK
In short: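 First, HepG2 liver cells were transfected with GAL4-UAS-driven reporter constructs and the RORg-Gal4 fusion. Next, they were treated with chemical for 24 h. Finally, reporter mRNA was quantified by RT-PCR and capillary electrophoresis, with upward activity fitted against DMSO.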

[11] = target: Retinoic acid receptor RXR-alpha (Homo sapiens) (UniProt P19793); assay: ATG_RXRa_TRANS: Attagene TRANS-FACTORIAL HepG2 Assay for human Retinoid X Receptor alpha (RXRa) (AID 2283012; active means hit-call score of the fitted dose curve at least 0.9, where 1 is the maximum)
Chain of Retinoic acid receptor RXR-alpha (Homo sapiens) (P19793 whole entry, looked up, the tested form may be a part): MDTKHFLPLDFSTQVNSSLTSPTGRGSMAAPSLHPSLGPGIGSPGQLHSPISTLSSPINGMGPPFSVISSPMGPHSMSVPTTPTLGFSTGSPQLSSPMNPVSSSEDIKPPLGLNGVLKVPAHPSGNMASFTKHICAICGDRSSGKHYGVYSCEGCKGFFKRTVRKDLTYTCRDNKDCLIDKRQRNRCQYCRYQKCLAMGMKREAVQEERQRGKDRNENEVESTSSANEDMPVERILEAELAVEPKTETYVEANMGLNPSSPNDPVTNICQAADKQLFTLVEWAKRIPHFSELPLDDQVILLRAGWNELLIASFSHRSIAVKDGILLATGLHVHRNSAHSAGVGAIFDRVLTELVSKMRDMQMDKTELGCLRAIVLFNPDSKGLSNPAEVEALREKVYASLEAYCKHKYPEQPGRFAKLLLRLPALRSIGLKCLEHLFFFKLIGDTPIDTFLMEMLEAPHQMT
In short: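 Cells (HepG2) carried transiently transfected GAL4-responsive reporter units. Following a 24 h chemical incubation, reporter mRNA induction was read via RT-PCR fragment analysis; DMSO served as negative control and baseline.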

[12] = target: human Retinoid X Receptor beta (RXRb), RXRB (gene 6257) (UniProt P28702); assay: ATG_RXRb_TRANS: Attagene TRANS-FACTORIAL HepG2 Assay for human Retinoid X Receptor beta (RXRb) (AID 2283013; active means hit-call score of the fitted dose curve at least 0.9, where 1 is the maximum)
Chain of human Retinoid X Receptor beta (RXRb), RXRB (gene 6257) (P28702 whole entry, looked up): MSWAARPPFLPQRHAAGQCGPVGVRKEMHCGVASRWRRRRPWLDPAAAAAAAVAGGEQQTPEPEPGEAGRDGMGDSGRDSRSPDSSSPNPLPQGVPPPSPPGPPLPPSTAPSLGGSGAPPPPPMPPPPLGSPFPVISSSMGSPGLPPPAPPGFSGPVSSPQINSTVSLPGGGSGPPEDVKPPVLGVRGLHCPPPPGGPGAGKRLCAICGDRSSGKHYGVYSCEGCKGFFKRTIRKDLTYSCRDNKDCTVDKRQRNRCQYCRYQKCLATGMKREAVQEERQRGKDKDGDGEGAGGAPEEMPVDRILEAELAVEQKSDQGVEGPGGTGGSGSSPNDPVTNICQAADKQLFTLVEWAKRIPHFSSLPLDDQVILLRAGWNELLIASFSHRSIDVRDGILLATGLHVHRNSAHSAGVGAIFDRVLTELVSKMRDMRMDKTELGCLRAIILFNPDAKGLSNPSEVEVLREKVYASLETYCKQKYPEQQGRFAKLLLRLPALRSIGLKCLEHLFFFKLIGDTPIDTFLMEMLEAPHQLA
In short: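 Multiplexed TRANS reporter assay in HepG2; 24 h dosing; reporter mRNA by RT-PCR/CE fluorescence; gain-of-signal relative to DMSO.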

[13] = target: human Thyroid Receptor alpha (THRa1), THRA (gene 7067) (UniProt P10827); assay: ATG_THRa1_TRANS: Attagene TRANS-FACTORIAL HepG2 Assay for human Thyroid Receptor alpha (THRa1) (AID 2283014; active means hit-call score of the fitted dose curve at least 0.9, where 1 is the maximum)
Chain of human Thyroid Receptor alpha (THRa1), THRA (gene 7067) (P10827 whole entry, looked up, the tested form may be a part): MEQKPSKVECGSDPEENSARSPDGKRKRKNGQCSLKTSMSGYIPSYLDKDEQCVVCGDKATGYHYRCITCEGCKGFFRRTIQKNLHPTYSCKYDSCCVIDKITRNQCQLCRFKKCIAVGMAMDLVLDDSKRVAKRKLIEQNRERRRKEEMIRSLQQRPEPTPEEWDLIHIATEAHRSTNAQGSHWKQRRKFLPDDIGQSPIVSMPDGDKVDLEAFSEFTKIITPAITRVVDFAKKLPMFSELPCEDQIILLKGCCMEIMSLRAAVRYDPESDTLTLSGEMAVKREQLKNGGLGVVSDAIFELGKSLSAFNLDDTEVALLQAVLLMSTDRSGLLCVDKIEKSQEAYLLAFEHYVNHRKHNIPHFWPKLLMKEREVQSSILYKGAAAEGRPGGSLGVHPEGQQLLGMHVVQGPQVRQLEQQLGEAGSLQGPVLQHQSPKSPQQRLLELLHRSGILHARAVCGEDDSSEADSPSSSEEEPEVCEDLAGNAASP
In short: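 Reporter transcript induction, read by capillary electrophoresis of 6-FAM-labelled RT-PCR products, reflects activity of a transfected THRa1-Gal4 fusion in HepG2 liver cells. Cells were dosed for 24 h; activity was fitted in the positive direction against DMSO.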

[14] = read-out: E-selectin (Homo sapiens) (UniProt P16581); assay: BSK_3C_Eselectin: BioMAP Diversity Plus: 3C Assay for Eselectin Biomarker Activity (AID 2283015); conditions: primary human endothelial cells (HUVEC); actives raise or lower the signal
In short: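 ELISA read-out of E-selectin on endothelial monolayers after 24 h chemical treatment. Human umbilical vein primary cells served as the system, with DMSO defining baseline activity for bidirectional fitting.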

[15] = read-out: Interleukin-1 alpha (IL1a), IL1A (gene 3552); assay: BSK_BE3C_IL1a: BioMAP Diversity Plus: BE3C Assay for Interleukin-1 alpha (IL1a) Biomarker Activity (AID 2283016); conditions: primary human bronchial epithelial cells; actives raise or lower the signal
In short: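 Cultures of primary human bronchial epithelial cells receive test chemical. After 24 h, IL-1a is quantified by ELISA, while parallel wells are fixed in TCA and SRB-stained for total protein. Changes in either direction are fitted relative to DMSO.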

[16] = read-out: Human Leukocyte Antigen - DR isotype (HLADR), HLA-DRA (gene 3122); assay: BSK_3C_HLADR: BioMAP Diversity Plus: 3C Assay for Human Leukocyte Antigen - DR isotype (HLADR) Biomarker Activity (AID 2283019); conditions: primary human endothelial cells (HUVEC); actives raise or lower the signal
In short: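 ELISA readout of surface HLA-DR on human umbilical vein endothelium, taken 24 h after chemical treatment. Gain- and loss-of-signal were both fitted relative to DMSO.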

[17] = read-out: Monocyte Chemoattractant Protein-1 (MCP1), CCL2 (gene 6347); assay: BSK_4H_MCP1: BioMAP Diversity Plus: 4H Assay for Monocyte Chemoattractant Protein-1 (MCP1) Biomarker Activity (AID 2283018); conditions: primary human endothelial cells (HUVEC); actives raise or lower the signal
In short: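 Readout: MCP-1 ELISA on compound-treated HUVEC, sampled 24 h post-dosing. Baseline and negative control DMSO; bidirectional fit. Overt toxicity checked alongside by sulforhodamine B protein staining at time of biomarker measurement.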

[18] = target: human RAR-related Orphan Receptor beta (RORb), RORB (gene 6096) (UniProt Q92753); assay: ATG_RORb_TRANS: Attagene TRANS-FACTORIAL HepG2 Assay for human RAR-related Orphan Receptor beta (RORb) (AID 2283010; active means hit-call score of the fitted dose curve at least 0.9, where 1 is the maximum)
Chain of human RAR-related Orphan Receptor beta (RORb), RORB (gene 6096) (Q92753 whole entry, looked up, the tested form may be a part): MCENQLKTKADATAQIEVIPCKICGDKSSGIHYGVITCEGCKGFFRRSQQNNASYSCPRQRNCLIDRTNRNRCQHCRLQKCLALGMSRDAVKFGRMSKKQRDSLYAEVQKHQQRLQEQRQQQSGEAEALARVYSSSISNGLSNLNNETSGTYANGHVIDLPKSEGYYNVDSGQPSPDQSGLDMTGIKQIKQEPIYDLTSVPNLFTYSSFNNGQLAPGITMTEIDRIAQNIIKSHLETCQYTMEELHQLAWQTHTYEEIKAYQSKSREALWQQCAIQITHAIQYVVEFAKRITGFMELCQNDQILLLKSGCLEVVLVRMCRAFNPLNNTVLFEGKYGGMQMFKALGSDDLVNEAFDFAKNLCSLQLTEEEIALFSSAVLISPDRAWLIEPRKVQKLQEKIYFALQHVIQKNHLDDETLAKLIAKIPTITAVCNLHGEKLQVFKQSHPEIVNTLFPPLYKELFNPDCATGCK
In short: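 In this TRANS-format test, human HepG2 cells express chimeric NR-Gal4 fusion proteins driving GAL4-UAS reporters. After 24 h dosing, reporter transcripts are measured by fluorescent RT-PCR/capillary electrophoresis, with DMSO as negative control.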

[19] = read-out: Monocyte Chemoattractant Protein-1 (MCP1), CCL2 (gene 6347); assay: BSK_3C_MCP1: BioMAP Diversity Plus: 3C Assay for Monocyte Chemoattractant Protein-1 (MCP1) Biomarker Activity (AID 2283017); conditions: primary human endothelial cells (HUVEC); actives raise or lower the signal
In short: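 ELISA read-out of MCP-1 from human umbilical vein endothelial cell cultures harvested 24 h post-dosing. Gain or loss of signal was fitted relative to DMSO.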

[20] = target: human Peroxisome Proliferator-activated Receptor delta (PPARd), PPARD (gene 5467) (UniProt Q03181); assay: ATG_PPARd_TRANS: Attagene TRANS-FACTORIAL HepG2 Assay for human Peroxisome Proliferator-activated Receptor delta (PPARd) (AID 2283002; active means hit-call score of the fitted dose curve at least 0.9, where 1 is the maximum)
In short: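 Measured quantity: GAL4-UAS reporter transcript induction in HepG2 after 24 h chemical dosing, with NR-Gal4 chimeras supplied by transient transfection. Detection by RT-PCR and capillary electrophoresis; upward fit against DMSO.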

Measured: AC50

Chain of E-selectin (Homo sapiens) (P16581 whole entry, looked up): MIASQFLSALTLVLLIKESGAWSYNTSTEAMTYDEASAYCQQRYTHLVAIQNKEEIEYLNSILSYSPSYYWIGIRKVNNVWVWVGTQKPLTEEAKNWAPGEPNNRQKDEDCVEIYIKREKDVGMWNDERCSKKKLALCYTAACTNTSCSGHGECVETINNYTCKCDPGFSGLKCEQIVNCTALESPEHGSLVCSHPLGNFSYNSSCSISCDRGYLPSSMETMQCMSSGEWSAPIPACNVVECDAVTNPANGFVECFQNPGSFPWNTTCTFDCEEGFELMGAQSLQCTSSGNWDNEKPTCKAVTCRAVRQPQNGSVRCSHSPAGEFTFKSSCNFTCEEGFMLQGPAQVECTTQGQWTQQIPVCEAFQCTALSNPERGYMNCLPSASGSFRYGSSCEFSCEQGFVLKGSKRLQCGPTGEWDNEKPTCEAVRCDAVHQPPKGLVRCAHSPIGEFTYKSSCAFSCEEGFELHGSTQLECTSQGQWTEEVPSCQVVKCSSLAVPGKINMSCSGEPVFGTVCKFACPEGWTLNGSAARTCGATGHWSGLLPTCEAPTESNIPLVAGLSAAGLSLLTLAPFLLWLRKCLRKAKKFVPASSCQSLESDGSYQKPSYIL

CC1(C)C(C=C(Cl)Cl)C1C(=O)OC(C#N)c1ccc(F)c(Oc2ccccc2)c1 (stereo not drawn)
active: [7] 10.2 µM | [8] 20.9 µM | [9] 21.6 µM
not listed: [17] | [18] | [19] | [20]
inactive: all other assays above

Cc1[nH]c(=O)n(C(C)(C)C)c(=O)c1Cl
active: [3] 11.7 µM | [16] 13.2 µM
not listed: [11] | [12] | [17] | [18] | [19] | [20]
inactive: all other assays above

O=S1OCC2C(CO1)C1(Cl)C(Cl)=C(Cl)C2(Cl)C1(Cl)Cl (stereo not drawn)
inactive: [6] | [8] | [9] | [11]
active: [1] 15.9 µM | [2] 30.3 µM | [3] 30.9 µM | [4] 33.9 µM | [7] 24.5 µM | [14] 34.5 µM | [15] 33.4 µM | [17] 26 µM | [16] 30 µM

O=[N+]([O-])/N=C1\NCCN1Cc1ccc(Cl)nc1
active: [9] 90.7 µM
not listed: [10] | [18] | [19] | [20]
inactive: all other assays above

O=C1c2ccccc2C(=O)N1SC(Cl)(Cl)Cl
active: [15] 32 µM
not listed: [10] | [13] | [20]
inactive: all other assays above

CNC(=O)Oc1ccccc1OC(C)C
active: [15] 5.51 µM
not listed: [6] | [11] | [12] | [13] | [18] | [19] | [20]
inactive: all other assays above

C[C@H]1[C@H](c2ccc(Cl)cc2)SC(=O)N1C(=O)NC1CCCCC1
active: [1] 13.1 µM | [7] 13.1 µM | [8] 16 µM | [16] 21.8 µM
not listed: [10] | [11] | [17] | [18] | [19] | [20]
inactive: all other assays above

CC[C@H](C)[C@H]1O[C@]2(C=C[C@@H]1C)C[C@@H]1C[C@@H](C/C=C(\C)[C@@H](O[C@H]3C[C@H](OC)[C@@H](O[C@H]4C[C@H](OC)[C@@H](O)[C@H](C)O4)[C@H](C)O3)[C@@H](C)/C=C/C=C3\CO[C@@H]4[C@H](O)C(C)=C[C@@H](C(=O)O1)[C@]34O)O2 (tested in a mixture with another compound)
active: [1] 5.44 µM | [2] 9.38 µM | [3] 9.57 µM | [4] 12.4 µM | [7] 4.78 µM | [14] 9.55 µM | [15] 9.4 µM | [16] 5.8 µM
inactive: [5] | [6] | [11] | [12] | [13]

O=C(O)COc1ccc(Cl)cc1Cl
not listed: [5] | [6] | [8] | [10] | [11] | [13] | [17]
inactive: all other assays above

CCOCN(C(=O)CCl)c1c(C)cccc1CC
inactive: [1] | [4] | [6] | [9] | [12] | [13] | [15]
active: [2] 14.3 µM | [3] 35.3 µM | [7] 15.5 µM | [8] 1.23 µM | [14] 15.7 µM | [16] 20 µM

CCN(CC)C(=O)SCc1ccc(Cl)cc1
active: [8] 37.1 µM
not listed: [6] | [13] | [17] | [18] | [19] | [20]
inactive: all other assays above

O=C(NC(=O)c1c(F)cccc1F)Nc1ccc(OC(F)(F)C(F)OC(F)(F)F)c(Cl)c1 (stereo not drawn)
active: [14] 12.7 µM | [16] 14 µM
not listed: [5] | [6] | [9] | [10] | [12] | [17] | [18]
inactive: all other assays above

CCC(C)Nc1c([N+](=O)[O-])cc(C(C)(C)C)cc1[N+](=O)[O-] (stereo not drawn)
active: [1] 17.8 µM | [2] 24.8 µM | [7] 34.6 µM | [8] 36.8 µM | [9] 8.2 µM | [14] 25.8 µM | [16] 20 µM
inactive: [3] | [4] | [5] | [6] | [18] | [12] | [15]

CN1CSC(=S)N(C)C1
active: [2] 21.5 µM | [3] 20.9 µM | [7] 26.6 µM | [14] 18.1 µM | [16] 19 µM
not listed: [6] | [9] | [12] | [19] | [20]
inactive: all other assays above
